TRPM1 prom inh – inhibitors of MITF-driven TRPM1 promoter in melanoma cells; inhibition, % at 12.5 µM; AID 488899; 330,000 compounds, 0.83% hits; SK-MEL-5 TRPM1 promoter luciferase, 24 h;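 active = mean inhibition across replicates of 60% or more, whatever share of single replicates reaches that level; inconclusive = some that reach 60%, reason not given; inactive = mean inhibition across replicates below 60%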
Shn3 inh set2 – reduces Shn3 3'UTR luciferase signal in osteoblasts. Clone20 osteoblast Shn3 3'UTR firefly luciferase, 24 h. inhibition, % at 12.5 µM. 360,000 compounds, 0.52% hits. AID 588674;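 active = mean inhibition of at least 75% with every replicate also reaching 75%; inconclusive = mean inhibition at least 75% but some replicate below; inactive = mean inhibition below 75%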;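 also: 0% = median of neutral control wells and 100% = pilot-screen positive control compound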
Peg3 prom inh-1 – Peg3 promoter activity inhibition. HeLa PEG-Prom luciferase reporter, luminescence, overnight. inhibition, % at 20 µM. 360,000 compounds, 1.7% hits. AID 588405;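 active = inhibition of at least 50% at 20 µM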
KKLEB cytotox – reduces viability of KKLEB cystic fibrosis airway cells | AID 602141 | 360,000 compounds, 0.36% hits | activity change (cytotoxicity), % at 5 µM | KKLEB CF airway cells viability, ATPlite luminescence, overnight; stronger effect = lower value; cells stimulated with P. aeruginosa culture filtrate;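 active = corrected activity change at or below -50% at 5 µM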
HIF-2a inh – HIF-2a inhibition; 360,000 compounds, 0.72% hits; inhibition, % at 18.8 µM; 786-0 RCC cells HIF-2a reporter, luciferase luminescence, overnight; AID 624352;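 active = inhibition of the luminescence signal of 40% or more relative to plate controls, in a single-dose primary screen at 18.75 µM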
CF NFkB inh – cystic fibrosis NF-kB activation inhibition; 360,000 compounds, 0.86% hits; KKLEB NF-kB-GFP reporter, PAF-induced, GFP fluorescence overnight; inhibition, % at 5 µM;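 active = at least 50% inhibition at 5 µM, scaled per plate between neutral and stimulator controls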;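 also: PAF is a Pseudomonas aeruginosa culture filtrate used as stimulus; plate controls were PAF-stimulated DMSO wells for no effect and unstimulated DMSO wells for full effect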
Peg3 prom inh-2 – confirmation of Peg3 promoter inhibitors; shares compounds with Peg3 prom inh-1; HeLa PEG-Prom luciferase reporter, luminescence, overnight; inhibition, % at 20 µM; 1,300 compounds, 84% hits;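 active = at 20 µM dose, 40% or more inhibition averaged across four replicates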
* marks the source's active call; other numbers are inactive results; ? = inconclusive; . = no result shown. In the library only some 2.7% were active in any assay of this set; here they are far more common.

SMILES | TRPM1 prom inh | Shn3 inh set2 | Peg3 prom inh-1 | KKLEB cytotox | HIF-2a inh | CF NFkB inh | Peg3 prom inh-2
COc1ccc(C)cc1S(=O)(=O)N1CCN(C)CC1c1ccccc1 (centres undefined) | -1 | 7 | 7 | 5 | 19 | -3 | .
COc1ccc(CC(=O)N(Cc2ccccc2)c2ccccc2)cc1S(=O)(=O)N1CCOCC1 | 6 | -4 | 56* | -9 | 9 | -9 | 47*
COc1ccc(CCN2C(=O)C=CC2=O)cc1OC | 24 | 63 | 96* | -4 | 55* | 6 | 98*
CCc1nc2ccc(C(=O)N(CC)CCN(C)C)cn2c1N(C=O)CCC(C)C | . | -3 | -3 | -2 | 8 | 18 | .
CC(C)c1ccc(/C=N/NC(=O)c2nnn(-c3nonc3N)c2CN(C)C2CCCCC2)cc1 | 4 | 15 | 65* | -16 | 5 | 2 | 32
CCc1ccc(NC(=O)NCC2CCN(Cc3cccc(Cl)c3)CC2)cc1 | 8 | 6 | 35 | -2 | 15 | 5 | .
COc1ccccc1NC(=O)Nc1nc(C(N)CCc2ccccc2)cs1 (centres undefined) | . | 33 | 88* | -10 | 4 | -3 | 95*
CCN(CC)c1ccc(N2C(=O)/C(=C\c3cccnc3)SC2=S)cc1 | 21 | 19 | 23 | 4 | 11 | 4 | .
O=S(=O)(Oc1ccccc1N1CCCCC1)c1ccccc1 | -17 | . | 22 | -2 | 8 | 5 | .
CC(=NO)c1cc(Br)c2cccc3c2c1CC3 | . | 0 | -7 | -2 | -19 | 8 | .
O=C(CNc1ccccc1)N/N=C/c1c(O)ccc2ccccc12 | 13 | 91* | 64* | -9 | -2 | 3 | 68*
O=C1c2ccccc2C(c2nnnn2-c2ccc3c(c2)OCCO3)N1Cc1ccccc1 (centres undefined) | . | . | . | . | 2 | . | .
Cc1ccc(Cl)cc1Nc1nc(-c2sc(NC(=O)c3ccco3)nc2C)cs1 | 68* | 8 | 90* | -13 | 8 | -28 | 88*
CN(CC(=O)Nc1ccc(Cl)c(C(F)(F)F)c1)C(=O)c1cc(-c2ccncc2)nc2ccccc12 | -5 | 26 | 77* | -22 | 17 | -1 | 92*
O=C(COC(=O)c1cncc(Br)c1)NC12CC3CC(CC(C3)C1)C2 | . | -11 | 5 | -13 | -1 | 15 | .
OCC1(CCOc2ccccc2)CCN(C2Cc3ccccc3C2)CC1 | 12 | -14 | 11 | 2 | 16 | -13 | .
COc1ccccc1N1CCN(C(=O)C(Sc2ccccc2)c2ccccc2)CC1 (centres undefined) | 14 | 9 | 52* | 14 | 24 | 2 | 41*
O=C(O)c1cccc(COc2ccc(CO)cc2Cl)c1 | 105* | 89* | 100* | 0 | 89* | -9 | 88*
CCOC(=O)c1sc2nc[nH]c(=O)c2c1C | -4 | -2 | -27 | 8 | -15 | -4 | .
CCCc1nnc(NC(=O)CCC(=O)N2CCN(S(=O)(=O)c3ccc(C)cc3)CC2)s1 | -3 | 0 | 13 | -8 | 25 | 0 | .
CCOC(=O)c1csc(CCNC(=O)c2ccccc2)n1 | . | -18 | -7 | 6 | 7 | 9 | .
CC(/C=C/c1ccccc1)=N/NC(=O)c1cc([N+](=O)[O-])cc([N+](=O)[O-])c1 | 46 | 3 | 51* | 4 | 13 | 17 | 51*
COc1ccc(-c2cc(C(F)(F)F)c3c(N)c(C(=O)NCCSC)sc3n2)cc1 | 8 | 35 | 21 | 12 | 16 | -16 | .
Cc1c(N=C2C=C(Br)C(=O)C(Br)=C2)c(=O)n(-c2ccccc2)n1C | 11 | 8 | -5 | 10 | 12 | -4 | .
Cc1nn(Cc2ccc(Cl)cc2)c(C)c1NC(=O)CSc1nc2c(c(C(F)(F)F)n1)CCc1ccccc1-2 | 2 | -5 | 14 | -12 | 0 | 3 | .
SMILES | TRPM1 prom inh | Shn3 inh set2 | Peg3 prom inh-1 | KKLEB cytotox | HIF-2a inh | CF NFkB inh | Peg3 prom inh-2
C[C@@H]1CN([C@@H](C)CO)S(=O)(=O)c2ccc(/C=C/c3ccccc3)cc2O[C@@H]1CN(C)Cc1ccc(C(=O)O)cc1 | . | -5 | 13 | 3 | 14 | -11 | .
CCn1cc(CN2CCC(n3nccc3NC(=O)c3ccc4c(c3)OCO4)CC2)c(C)n1 | 1 | -15 | -8 | 0 | 9 | 29 | .
CCCCCCCn1c(=N)n(CC(=O)c2ccco2)c2ccccc21 | 38 | 64 | 87* | 1 | 30 | -4 | 64*
O=C(CCCN1C(=O)/C(=C/c2ccccc2Cl)SC1=S)NNC(=O)c1ccc(Cl)cc1Cl | 48 | 42 | 66* | -8 | 73* | 3 | 43*
Cc1ccc(NC(=O)c2cc(-c3ccccc3)n[nH]2)cc1 | -71 | -12 | -122 | 2 | -230 | 14 | .
CN(C)CCN(Cc1cccs1)S(=O)(=O)c1csc(C(N)=O)c1 | -5 | 6 | -8 | 8 | 8 | -20 | .
CN(C)c1ccc(/C=C/c2nc3ccccc3s2)cc1 | 77* | 85 | 102* | -83* | 62* | -31 | 67*
COc1cc(CNCCN2CCOCC2)ccc1OCc1ccc(Cl)cc1Cl | -1 | 3 | 57* | -4 | 7 | 12 | 79*
CCOC(=O)C1CCCN(S(=O)(=O)c2ccc(Cl)nc2)C1 (centres undefined) | -5 | 5 | 9 | 6 | -4 | -18 | .
O=C(Nc1ccc(Cl)cc1)C1CCCN(C2=NS(=O)(=O)c3ccccc32)C1 (centres undefined) | 4 | -10 | 16 | 21 | 5 | -15 | .
Cc1nc(-c2ccc(F)cc2)c(CC(=O)N(C)CC(=O)Nc2ccc(Cl)c(C(F)(F)F)c2)s1 | -3 | 15 | 58* | -26 | 8 | 19 | 56*
C=CCNc1nc(NCCCN2CCCC2=O)c2sc(-c3ccccc3)cc2n1 | . | -15 | -15 | -24 | -131 | 27 | .
COc1cccc(NC(=O)Nc2cccc(C(=O)O)c2)c1 | 81* | 47 | 67* | 4 | 81* | 6 | 55*
Cc1cc(Br)ccc1NC(=O)CN1C(=O)C2C3CC(c4ccccc4)C(C3)C2C1=O (centres undefined) | 1 | 11 | 56* | -7 | -22 | -19 | 63*
COCC(=O)N(C)C[C@H]1N[C@@](C)(C(=O)OC)[C@H]2C(=O)N(Cc3ccccc3)C(=O)[C@@H]12 | -3 | 1 | 3 | 3 | 10 | -16 | .
COc1cccc(NC(=O)CN(C)C(=O)c2cccnc2Nc2cccc(C(F)(F)F)c2)c1 | 28 | 31 | 69* | -8 | 9 | -18 | 73*
COc1ccc(-c2ccc(-c3nc4c(c(=O)[nH]c(=O)n4Cc4ccccc4)n3C)o2)c([N+](=O)[O-])c1 | 6 | -1 | 57* | -37 | 3 | 21 | 16

High-throughput results: PubChem, several laboratories
